Among all 310,000 compounds or so, about 14,000 (4.5%) showed an effect of 50% or more. Effects have a minus sign here. This is one part of a sample in which strong results are shown more often than they occur.
target: human ether-à-go-go-related gene (hERG) potassium channel (human, UniProt Q12809); assay: primary screen, population patch clamp on CHO cells stably expressing hERG; higher = less effect of the substance
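Further: peak tail current of the secondary pulse compared with the same well before compound.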

human ether-à-go-go-related gene (hERG) potassium channel, sequence (Q12809 whole entry, looked up): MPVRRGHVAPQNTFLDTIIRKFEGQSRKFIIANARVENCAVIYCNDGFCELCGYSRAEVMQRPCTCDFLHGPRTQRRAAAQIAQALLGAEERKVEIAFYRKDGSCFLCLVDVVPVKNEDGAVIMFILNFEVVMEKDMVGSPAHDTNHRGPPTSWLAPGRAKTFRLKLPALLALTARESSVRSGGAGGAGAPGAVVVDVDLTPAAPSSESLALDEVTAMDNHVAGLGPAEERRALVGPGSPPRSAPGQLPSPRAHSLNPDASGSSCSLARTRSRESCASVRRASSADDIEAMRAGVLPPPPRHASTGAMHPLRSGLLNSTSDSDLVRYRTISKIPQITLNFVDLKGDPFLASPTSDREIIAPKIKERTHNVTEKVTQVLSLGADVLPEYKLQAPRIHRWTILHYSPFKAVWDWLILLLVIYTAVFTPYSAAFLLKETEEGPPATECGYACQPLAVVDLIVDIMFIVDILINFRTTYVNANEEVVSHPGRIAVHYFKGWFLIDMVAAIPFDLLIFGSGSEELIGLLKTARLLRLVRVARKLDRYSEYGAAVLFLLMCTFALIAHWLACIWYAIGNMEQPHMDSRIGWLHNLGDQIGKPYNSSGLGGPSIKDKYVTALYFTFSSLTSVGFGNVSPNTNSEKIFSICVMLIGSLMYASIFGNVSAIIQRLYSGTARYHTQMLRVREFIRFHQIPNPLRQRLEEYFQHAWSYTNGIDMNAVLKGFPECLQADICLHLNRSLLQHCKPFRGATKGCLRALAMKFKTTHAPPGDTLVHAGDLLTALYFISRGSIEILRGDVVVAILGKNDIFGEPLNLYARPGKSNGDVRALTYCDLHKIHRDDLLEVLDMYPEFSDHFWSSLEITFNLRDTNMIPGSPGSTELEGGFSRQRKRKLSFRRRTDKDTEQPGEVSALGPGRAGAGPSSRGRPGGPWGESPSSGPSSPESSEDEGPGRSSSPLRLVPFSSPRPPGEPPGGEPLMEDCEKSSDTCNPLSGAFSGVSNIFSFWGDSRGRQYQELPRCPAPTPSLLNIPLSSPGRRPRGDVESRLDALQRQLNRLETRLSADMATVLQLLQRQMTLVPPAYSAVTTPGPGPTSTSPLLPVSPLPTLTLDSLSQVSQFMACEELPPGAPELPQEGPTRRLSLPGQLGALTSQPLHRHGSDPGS

| SMILES | hERG current change (%, negative = inhibition) at 10uM |
| --- | --- |
| Cl.Cn1cccc1CNCCc1ccccc1 | -1.74% |
| COc1cccc(/C=C2\SC(=S)N(CCC(=O)NCCc3ccc(O)cc3)C2=O)c1 | 3.18% |
| NC(=O)CCCC1=NS(=O)(=O)c2ccccc2N1 | 11.5% |
| COCCNC(=O)c1cc(Sc2nnc(C)s2)nc2ccccc12 | -18.2% |
| O=C(NCC(c1ccco1)N1CCc2ccccc2C1)c1ccc(F)cc1 (stereo not shown) | -10.7% |
| CCCCC(=O)OCC(=O)Nc1ccc(C)c(F)c1 | 14.6% |
| COc1ccc(S(=O)(=O)NCc2cccnc2)cc1OC | 17.1% |
| C#CCOc1ccc(/C=C2\SC(=S)N(Cc3cccnc3)C2=O)cc1 | 15.9% |
| CC1CCN(c2ccc3nnc(CCC(=O)N4CCCCC4)n3n2)CC1 | -3.14% |
| CN1C2CCC1CC(OC(=O)c1c[nH]c3ccccc13)C2 (stereo not shown) | -59.1% |
| CCOc1ccc(S(=O)(=O)N2CCCCCC2)cc1 | -8.37% |
| COCc1ccc(C(=O)NC2CC(C)(C)Cc3c2cnn3-c2ccc(C)cc2)o1 (stereo not shown) | -39.3% |
| O=C(NNc1cccc(Cl)c1)c1cccnc1Oc1ccccc1 | -8.21% |
| CC1CCN(CCOc2ccc(Cl)c(Cl)c2)CC1 | -46.3% |
| COc1cccc(CN2CCN(C(=O)c3cccc4ccccc34)CC2)c1.O=C(O)C(=O)O | -12% |
| COC(=O)c1ccc(OCC(O)CN2CCOCC2)cc1 (stereo not shown) | 15% |
| CC(C)C(c1nnnn1Cc1ccccc1)N1CCN(Cc2ccco2)CC1.Cl (stereo not shown) | -32.1% |
| FC(F)Oc1ccc(NC(=S)NCc2nc3ccccc3[nH]2)cc1 | -79.2% |
| CC(C)CN=CC1=C(O)c2ccccc2C1=O | -71.4% |
| CCN(Cc1ccccc1)C(=O)c1cccc(S(=O)(=O)N2CCN(Cc3ccccc3)CC2)c1 | -19.6% |
| Cc1ccc(-c2nnc(N3CCCCC3)c3ccccc23)cc1S(=O)(=O)N(C)C | -27% |
| CCOC(=O)C1CCN(C(=O)COC(=O)COc2ccc(Cl)cc2)CC1 | 13.3% |
| CCc1cc(C(=O)OC)c(NC(=O)CN2CCN(C(=O)c3ccco3)CC2)s1 | -51.6% |
| CC(C)CCN1CCN(CC(c2ccccc2)c2ccccc2)CC1CCO (stereo not shown) | -82.3% |
| CC1CN(CC(=O)NC(C)c2ccccc2)CC(C)O1 (stereo not shown) | 9.23% |

Reference: paper PMC4336329 (PLoS ONE, 2015)
